PAX8 reporter – PAX8 transcriptional activity inhibition | AID 652154 | hit rate 1.2% among 360,000 | inhibition, % at 12.6 µM | RMG-I TPO-luciferase reporter, SteadyGlo, 24 h;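 active means mean replicate inhibition at least 60% with every replicate also reaching 60%; inconclusive means only one of the two criteria is met; inactive means mean below 60% and not all replicates reaching 60%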;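 further: luciferase light reporting Pax8 driven TPO promoter activity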
NSD2 inh – inhibitors of human histone methyltransferase NSD2; NSD2 peptide methylation, AlphaScreen, 120 min; hit rate 0.54% among 310,000; O96028; inhibition, % at 12.5 µM; AID 743445; in the data active means inhibition above about 50%
Shn3 inh set2 – Schnurri-3 reporter inhibition in Clone20 osteoblasts; AID 588674; Clone20 osteoblast Shn3 3'UTR firefly luciferase, 24 h; inhibition, % at 12.5 µM; hit rate 0.52% among 360,000;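 active means mean inhibition of at least 75% with every replicate also reaching 75%; inconclusive means mean inhibition at least 75% but some replicate below; inactive means mean inhibition below 75%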
LMP1 NFkB inh – reduces LMP1-driven NF-kappaB luciferase signal. LMP1-induced NF-kappaB luciferase reporter cells, luminescence. inhibition, % at 12.5 µM. hit rate 0.69% among 350,000. AID 504558; in the data active means inhibition above about 41%; inconclusive means no clear call, values can overlap the other calls
N-glyco inh – blocks N-linked glycosylation in D54 reporter cells. D54 ERlucT glycosylation luciferase reporter, 24 h; percent of 100 nM tunicamycin response. hit rate 0.23% among 360,000. reporter increase, % at 12.5 µM. AID 588692;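 active means mean luciferase reporter signal, scaled so untreated is 0 and the glycosylation-blocking control 100, at or above a set limit in every replicate; inconclusive means mean reaches the limit but not every replicate does; inactive means mean below the limit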;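 further: luciferase carries N-glycosylation sites so blocking glycosylation raises the light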
Env fusion inh – HIV envelope-mediated fusion inhibition; hit rate 1.1% among 360,000; HeLa-JRFL Env/CEM21 cell fusion, luciferase; AID 651610; inhibition, % at 12.3 µM;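 active means mean replicate inhibition score of at least 50 and every replicate individually at or above 50; inconclusive means only one of the two criteria met; inactive means mean below 50 and not all replicates reaching 50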
A number is an active result; . = inactive; ? = inconclusive; / = no result shown; ! = not confirmed by another sample; [ ] = dose if it differs, or a comment. Most compounds without a hit are left out; they make up all but 2.8% or so of the library.

SMILES	PAX8 reporter	NSD2 inh	Shn3 inh set2	LMP1 NFkB inh	N-glyco inh	Env fusion inh
C[C@@H]1CN([C@H](C)CO)C(=O)c2cc(-c3cccc(C#N)c3)cnc2O[C@@H]1CN(C)C(=O)C1CC1	/	/	/	/	/	.
CCCC(=O)N1CCN(c2ccc(NC(=O)c3cc4ccccc4o3)cc2Cl)CC1	/	/	91	.	.	/
CC1(C)CCN2CCC(C)(C)c3c(O)ccc1c32	84	.	.	.	.	.
COc1ccc(S(=O)(=O)Cc2ccc(C(=O)NCc3ccccc3)o2)cc1	.	.	.	.	.	.
CN(C)CCOc1nc(-c2ccccc2)nc2c1oc1ccccc12	/	.	.	.	114	/
CCNC(=O)[C@@H]1[C@@H](CO)[C@@H]2Cn3c(ccc(-c4ccccc4F)c3=O)[C@@H]2N1C(C)=O	.	/	/	/	/	/
N#CCCN(C(=O)COC(=O)c1nc(Cl)ccc1Cl)c1ccccc1	.	.	.	.	.	.
CC(C)CCN(N=O)[C@@H](Cc1ccccc1)CN(N=O)[C@@H](Cc1ccccc1)CN(C)N=O	.	/	.	.	.	93
CN(C)S(=O)(=O)c1cccn1-c1ncc(C(F)(F)F)cc1Cl	.	.	.	56	.	.
c1ccc(-c2cn3c4c(sc3n2)CCCC4)cc1	.	.	.	50	.	.
Cc1cc(OCC(=O)Nc2ccccn2)c2c(C)cc(=O)oc2c1	.	.	.	49	.	.
Cc1ccc(S(=O)(=O)N[C@@H]2CC[C@@H](CCNC(=O)C3CCCC3)O[C@@H]2CO)cc1	.	/	/	/	/	.
COc1ccc2c(c1)-c1c(ssc1=S)C(C)(C)N2	/	/	.	44.7	.	61.7
Cc1onc(-c2c(Cl)cccc2Cl)c1C(=O)N[C@@H]1C(=O)N2[C@@H]1SC(C)(C)[C@@H]2C(=O)O	.	.	91.0!	74.8!	31.0!	.
CO[C@@H]1CN(C)C(=O)c2ccc(NC(=O)C3CC3)cc2OC[C@@H](C)N(CC2CC2)C[C@@H]1C	.	/	/	/	/	/
O=C(Nc1ccc(C(=O)N2CCCC2)cc1)c1ccccc1F	/	.	.	.	.	/
Fc1cccc(CN2C[C@@H]3N[C@H](C2)C3c2ccc(-c3ccccc3)cc2)c1 (stereo partly drawn)	89.0!	/	/	/	/	/
C[C@H]1CN([C@@H](C)CO)C(=O)Cc2cc(NS(C)(=O)=O)ccc2O[C@H]1CN(C)S(C)(=O)=O	/	/	/	/	/	.
C[C@@H]1CCCCO[C@@H](CN(C)C(=O)Nc2ccc3c(c2)OCO3)[C@H](C)CN([C@H](C)CO)C(=O)c2cc(NC(=O)c3ccccc3)ccc2O1	.	/	/	/	/	.
C[C@@H]1CN([C@H](C)CO)C(=O)c2cc(-c3ccc(C#N)cc3)cnc2O[C@H]1CN(C)CC1CCCCC1	.	/	/	/	/	.
COCC(=O)Nc1ccc2c(c1)C(=O)N(C)[C@H]1CC[C@H](CC(=O)NCc3cccc(F)c3)O[C@@H]1CO2	.	/	/	/	/	/
CCCN1C/C(=C/c2cccc([N+](=O)[O-])c2)C(=O)/C(=C/c2cccc([N+](=O)[O-])c2)C1	/	/	.	88	.	/
CCS(=O)(=O)Nc1ccc2c(c1)C(=O)N(C)[C@@H]1CC[C@H](CC(=O)Nc3ccccc3)O[C@@H]1CO2	.	/	/	/	/	.
C[C@H](O)C#Cc1ccc2c(c1)O[C@H](CN(C)C(=O)Nc1ccccc1)[C@H](C)CN([C@@H](C)CO)S2(=O)=O	.	/	/	/	/	.
C[C@H]1CN([C@@H](C)CO)C(=O)CCCn2nncc2CO[C@H]1CN(C)C(=O)Nc1ccc(-c2cccs2)cc1	66.0	/	/	/	/	/
SMILES	PAX8 reporter	NSD2 inh	Shn3 inh set2	LMP1 NFkB inh	N-glyco inh	Env fusion inh
C=CCn1c(C)cc(C(=O)CN2C(=O)c3ccccc3S2(=O)=O)c1C	/	.	91.0	86.8	.	/
CN(C)c1ccc2c(c1)[C@H]1C[C@H](CC(=O)NCCN3CCCCC3)O[C@H](CO)[C@H]1O2	.	/	/	/	/	.
Cc1ccc(S(=O)(=O)N2c3ccccc3-c3c(ssc3=S)C2(C)C)cc1	.	.	.	58.4	.	.
C[C@H](CO)N1C[C@H](C)[C@H](CN(C)C(=O)Nc2ccccc2)Oc2ccc(NC(=O)Cn3cnnn3)cc2C1=O	/	/	/	/	/	.
CCCCCCCN(C(=O)CCl)c1cccc(C)c1	103	.	.	.	.	.
Clc1ccc(-c2cn3nc4c(nc3n2)CCCC4)cc1	/	.	.	50	.	/
Cc1nc(C(=O)NC2CCCCC2)sc1C1(C)CC(c2cccc([N+](=O)[O-])c2)=NO1 (stereo not drawn)	.	/	.	.	.	.
CCOc1ccc(C2=NNC(c3cccs3)=Nc3ccc(OC)cc32)cc1OCC	.	.	.	.	.	.
O=C(CCN1C(=O)/C(=C\c2ccccc2)SC1=S)N1CCCCC1	.	.	.	.	56	.
COc1ccc(NS(=O)(=O)c2ccc(N3CCCC3)c(NC(=S)Nc3cccc(C)c3C)c2)cc1	.	.	.	.	.	148.7
Cc1ccc(S(=O)(=O)Nc2cccc3c2O[C@@H](CN(C)Cc2ccc(Cl)c(Cl)c2)[C@@H](C)CN([C@H](C)CO)C3=O)cc1	.	/	/	/	/	87[16.7 µM]
Cc1onc(-c2ccccc2)c1C(=O)OCc1nnc(-c2ccc([N+](=O)[O-])cc2)o1	.	.	.	.	.	60
CC(=O)NC(c1ccc(C(C)C)cc1)c1ccc2cccnc2c1O (stereo not drawn)	95	.	92	57	.	.
Cc1ccccc1-c1ccc2c(c1)O[C@@H](CN(C)C(=O)c1ccccn1)[C@H](C)CN([C@@H](C)CO)S2(=O)=O	.	/	/	/	/	.
O=c1[nH]cnc2ncc(-c3ccc(O)cc3)nc12	69	.	.	.	.	.
C(=Cc1cnc2ccccc2n1)c1ccc2c(c1)OCO2	97	.	86	80	.	68
COCC(=O)Nc1ccc2c(c1)C(=O)N(C)C[C@H](OC)[C@H](C)CN(C)[C@@H](C)CO2	.	/	/	/	/	.
C[C@@H]1CN([C@H](C)CO)C(=O)c2cc(C#CC3CCCCC3)cnc2O[C@@H]1CN(C)S(C)(=O)=O	.	/	/	/	/	.
O=C(NCc1ccc(F)cc1)C(c1ccccc1)c1ccccc1	.	.	.	.	.	.
C[C@H]1CN([C@@H](C)CO)C(=O)c2cc(NC(=O)NC3CCCCC3)ccc2O[C@@H]1CN(C)S(=O)(=O)c1ccc(Cl)cc1	.	/	/	/	/	/
Cc1ccc(S(=O)(=O)Nc2ccc3c(c2)C(=O)N([C@H](C)CO)C[C@@H](C)[C@H](CN(C)Cc2ccc(C(F)(F)F)cc2)OCCCC[C@H](C)O3)cc1	116	/	/	/	/	.
COc1ccc(CN(C)C[C@@H]2Oc3ccc(NC(=O)Nc4ccc5c(c4)OCO5)cc3C(=O)N([C@H](C)CO)C[C@@H]2C)cc1	/	/	/	/	/	.
Cc1nn(C)cc1NC(=O)C[C@@H]1CC[C@H]2[C@H](COc3ccc(NC(=O)C4CCOCC4)cc3C(=O)N2C)O1	.	/	/	/	/	.

Screening results from PubChem BioAssay.
